Screens from PubChem BioAssay.
PNC inhibitor – High Content Assay for Compounds that inhibit the Assembly of the Perinucleolar Compartment; AID 2417, 2010; PC3M PTB-GFP, PNC prevalence imaging, 16 h; active compounds read low; activity change (PNC), negative = inhibition, % at 10 µM; hit rate 3.1% among 140,000;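 active means readout at or below -70, meaning at least 70% loss of cells showing the perinucleolar compartment, a nuclear body marking cancer cells; inconclusive means readout between -30 and a set limit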
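PC3M cells stably expressing PTB-GFP, 750–1000 cells/well, treated 16 h at 37 °C with compound (23 nl of library stock), in duplicate. After paraformaldehyde fixation and Hoechst stain, imaged at 20x; PNC prevalence scored by image analysis.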
HTT cytoprotect – qHTS Multiplex Assay to Identify Dual Action Probes in a Cell Model of Huntington: Cytoprotection (ATP). PC12 HTT-Q103 induced, cytoprotection, ATP luminescence, 40 h. Potency, µM (highest dose often 56.4 µM), hits mostly activators. hit rate 0.14% among 230,000; further: nearly all actives have a fitted effect of over 45% in size
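Compounds added alongside 100 nM tebufenozide, which induces toxic Q103 huntingtin exon 1-GFP in stable PC12 cells; surviving cells quantified by luminescent ATP measurement. Medium: phenol red-free DMEM, 5% equine and 5% calf serum.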
HTT aggregate – qHTS Multiplex Assay to Identify Dual Action Probes in a Cell Model of Huntington: Aggregate Formation (GFP) | PC12 HttQ103-GFP aggregates, Acumen cytometry, 40 h | Potency, µM (highest dose often 46.1 µM), actives largely listed as inhibitors | hit rate 1.1% among 220,000 | AID 1688, 2009; further: nearly all actives have a fitted effect of over 60% in size
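Compounds (qHTS titration) were added to PC12 cells expressing an ecdysone-driven HTT exon 1 Q103–GFP fusion after induction with 100 nM tebufenozide. Aggregate formation was measured as GFP objects in cell lysates.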
Hits are given with their value; n = inactive; u = inconclusive; x = no result shown; [ ] = dose if it differs, or a comment. The full list was thinned out, with hits kept by preference. Unless noted, the call rests on the fitted dose curve; in most records, active means well fitted curve in the direction sought with a large enough effect; inconclusive means small, poorly fitted or top-dose-only effect, or another doubt; inactive means no such curve, though single readings can be large; an effect the other way counts as inactive or inconclusive.

SMILES	PNC inhibitor	HTT cytoprotect	HTT aggregate
COc1ccc(-c2cc(C(=O)Nc3cc(C)nn3-c3ccccc3)no2)cc1	n	n	n
Fc1ccccc1-c1nc(-c2cnccc2C(F)(F)F)no1	x	n[10 µM]	n[9.22 µM]
Cc1ccc(NC(=O)C2CCCN2S(=O)(=O)c2ccc3c(c2)n(C)c(=O)c(=O)n3C)c(C)c1 (centres undefined)	x	n[10 µM]	n[9.22 µM]
CN(C)S(=O)(=O)c1ccc(NC(=O)c2ccc(Br)o2)cc1	n	n[10 µM]	n
COCCn1c(-c2ccccc2)nc2ccccc21	-113.4	x	n
CCOC(=O)c1[nH]c(C)c(C(=O)OCC(=O)N2CCc3ccccc32)c1C	n	n	n
CS(=O)(=O)N(CC(=O)NCCSc1ccccn1)c1cccc2ccccc12	n	x	n
COc1ccc(NC(=O)c2cc(S(=O)(=O)N(C)C)ccc2N2CCCC2)cc1Cl	n	n[10 µM]	n
Cc1ccc(S(=O)(=O)N(C)/N=C/C=C/c2ccccc2)cc1	n	n[10 µM]	u
CCOc1ccc(-n2c(-c3ccccc3)c[n+]3c2CCC3)cc1	x	n[10 µM]	6.3µM
N#Cc1cc2sc3nnc(-c4ccncc4)n3c2cc1C#N	n	13µM	x
C/C(=N\NC(=S)NC1CCCCC1)c1ccc(O)cc1	x	n	n
CSc1cccc(NC(=O)/C=C/c2cccc(Cl)c2)c1	n	x	16µM
O=C(N/N=C/c1cccc(F)c1)c1c(O)c2c([nH]c1=O)CCCC2	-114	n[10 µM]	n
CCC(C(=O)NCCCc1ccccc1)c1ccccc1 (centres undefined)	n	n[0.074 µM]	n
c1ccc(-c2nc(N3CCN(c4ccccc4)CC3)nc(-n3ccnc3)n2)cc1	n	n	14.1µM
CCN(CC)c1nc2nonc2nc1N(CC)CC	u	n	0.45µM
FC(F)(F)c1cccc(N2CCN(C(=S)NC3CCCCC3)CC2)c1	n	n[10 µM]	22.4µM
COC(=O)c1ccccc1NC(=O)C(=O)NCC1CCCO1 (centres undefined)	n	n[10 µM]	n
COc1ccc(C(O)C(CN2CCOCC2)c2ccccc2)cc1 (centres undefined)	n	x	n
CCCOC(=O)c1c(NC(=O)CCCn2nc([N+](=O)[O-])cc2C)sc(C(=O)OC)c1C	-119	n[10 µM]	n
CC(NC(=O)c1ccccc1)c1nc2ccccc2n1Cc1ccccc1F (centres undefined)	n	n	n
CCOC(=O)c1ccc(N=Cc2nc3ccccc3n2C)cc1	n	n	n
CC(=O)Nc1ccc(S(=O)(=O)Nc2nc3ccc([N+](=O)[O-])cc3s2)cc1	x	n[10 µM]	n
COc1ccc(C(=O)NN2C(=O)C3C4C=CC(O4)C3C2=O)cc1 (centres undefined)	n	n	n
SMILES	PNC inhibitor	HTT cytoprotect	HTT aggregate
COc1ccc(C)cc1S(=O)(=O)N(CC(=O)Nc1cc([N+](=O)[O-])ccc1C)c1ccc(C)c(C)c1	n	n[10 µM]	n
Nc1nnc(CCOc2ccccc2Cl)s1	n	n[10 µM]	u
Cn1c(=O)c2c(nc(NCc3cccnc3)n2Cc2ccc(Cl)cc2)n(C)c1=O	n	n	n[9.22 µM]
Cc1ccc(CSc2nnc(-c3ccccn3)n2N)cc1	x	n[10 µM]	n[9.22 µM]
COCC(=O)Nc1nc(-c2ccccc2)ns1	n	n[0.074 µM]	n
CN(C)C(CNc1nnnn1-c1ccccc1)c1ccco1 (centres undefined)	-90.0	n[1.9 µM]	n
Cc1ccc(N2CN=c3s/c(=C\c4cccnc4)c(=O)n3C2)cc1	n	n	10µM
O=C(N1CCN(c2ccccn2)CC1)C(Cl)(Cl)Cl	u	n[10 µM]	n
OCCCCCNc1ncnc2ccccc12	n	n[10 µM]	7.94µM
CC1CCc2sc(C(=O)OCC(=O)NC(N)=O)cc2C1 (centres undefined)	x	n[10 µM]	n[9.22 µM]
CCC(C)(C)c1ccc(OCCCC[n+]2cccc(C)c2C)c(C(C)(C)CC)c1	x	n[10 µM]	n[9.22 µM]
Cc1cn(C2OC(COC(=O)c3ccccc3)C(OC(=O)c3ccccc3)C2OC(=O)c2ccccc2)c(=O)[nH]c1=O (centres undefined)	-119	n[10 µM]	n
Cc1cc(C)nc(NS(=O)(=O)c2ccc(NC(=O)c3ccc(S(=O)(=O)N4CC(C)OC(C)C4)cc3)cc2)n1 (centres undefined)	n	n[10 µM]	n
CCOC(=O)N1CCN(C(=O)c2cc3c(s2)-c2ccccc2OC3)CC1	n	n[10 µM]	n
CCCN(Cc1cc2cc(C)ccc2[nH]c1=O)C(=O)c1cccc(OC)c1	n	n[0.074 µM]	10µM
COc1ccccc1Nc1nc(N)nc(CSc2nccc(C)n2)n1	n	n	n
COCCn1c(SCC(=O)Nc2ccc(C)cc2C)nc2c(oc3ccccc32)c1=O	-107	x	n
